Measured values reported in the supplement of paper PMC9694430.

What was measured:
Test in all cases: thermal shift delta Tm vs DMSO control; higher = stronger stabilization (binding)
Details in all cases: 12.5 µM; protein concentration 2 µM
[1] = test system: LOC_OS01G57100-cb003
How it was run: (§1)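 Heating from 25°C to 95°C at 0.05°C/s, fluorescence was recorded for 19.5 μl wells of 2 μM E. coli-expressed, purified rice kinase domain in 100 mM potassium phosphate pH 7.5, 150 mM NaCl, 10% glycerol and 5 × SYPRO Orange with compound in DMSO. Boltzmann fits gave melting temperatures for this differential scanning fluorimetry assay. The shift reported is the mean of three replicates against the DMSO-only protein.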

[2] = test system: LOC_OS01G60330-cb001
How it was run: as §1

[3] = test system: LOC_OS01G60700-cb002
How it was run: as §1

[4] = test system: LOC_OS01G63280-cb003
How it was run: as §1

[5] = test system: LOC_OS01G67340-cb003
How it was run: as §1

[6] = test system: LOC_OS01G70970-cb002
How it was run: as §1

[7] = test system: LOC_OS02G07810-cb001
How it was run: as §1

[8] = test system: LOC_OS02G08530-cb003
How it was run: as §1

[9] = test system: LOC_OS02G14120-cb001
How it was run: as §1

[10] = test system: LOC_OS02G17970-cb001
How it was run: as §1

[11] = test system: LOC_OS02G45750-cb003
How it was run: as §1

[12] = test system: LOC_OS02G54510-cb004
How it was run: as §1

[13] = test system: LOC_OS03G04050-cb001
How it was run: as §1

[14] = test system: LOC_OS03G12390-cb001
How it was run: as §1

[15] = test system: LOC_OS03G27990-cb004
How it was run: as §1

[16] = test system: LOC_OS03G50450-cb001
How it was run: as §1

[17] = test system: LOC_OS03G50810-cb003
How it was run: as §1

[18] = test system: LOC_OS04G35114-cb001
How it was run: as §1

[19] = test system: T1, LOC_OS04G38480-cb003
T1 sequence (whole entry): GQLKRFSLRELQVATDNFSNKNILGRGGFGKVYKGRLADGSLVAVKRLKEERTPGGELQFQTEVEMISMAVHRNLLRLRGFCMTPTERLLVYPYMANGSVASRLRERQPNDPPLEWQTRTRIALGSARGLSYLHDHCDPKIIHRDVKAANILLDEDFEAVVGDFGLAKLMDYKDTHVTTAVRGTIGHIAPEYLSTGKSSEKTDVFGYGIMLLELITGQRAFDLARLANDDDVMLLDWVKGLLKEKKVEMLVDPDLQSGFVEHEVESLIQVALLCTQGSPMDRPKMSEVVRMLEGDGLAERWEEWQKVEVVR
How it was run: as §1

[20] = test system: T2, LOC_OS04G41100-cb001
T2 sequence (whole entry): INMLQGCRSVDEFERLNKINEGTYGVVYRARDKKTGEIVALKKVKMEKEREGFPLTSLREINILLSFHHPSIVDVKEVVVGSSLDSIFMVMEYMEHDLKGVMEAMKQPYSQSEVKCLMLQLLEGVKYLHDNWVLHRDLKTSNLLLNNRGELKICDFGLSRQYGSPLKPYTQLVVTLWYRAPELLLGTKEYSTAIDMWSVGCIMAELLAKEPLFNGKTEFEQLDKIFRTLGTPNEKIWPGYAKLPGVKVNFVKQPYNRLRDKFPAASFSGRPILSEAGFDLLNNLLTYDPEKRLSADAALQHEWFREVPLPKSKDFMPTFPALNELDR
How it was run: as §1
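Also: purified Escherichia coli-expressed rice kinase domain construct.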

SMILES	thermal shift delta Tm [1]	thermal shift delta Tm [2]	thermal shift delta Tm [3]	thermal shift delta Tm [4]	thermal shift delta Tm [5]	thermal shift delta Tm [6]	thermal shift delta Tm [7]	thermal shift delta Tm [8]	thermal shift delta Tm [9]	thermal shift delta Tm [10]	thermal shift delta Tm [11]	thermal shift delta Tm [12]	thermal shift delta Tm [13]	thermal shift delta Tm [14]	thermal shift delta Tm [15]	thermal shift delta Tm [16]	thermal shift delta Tm [17]	thermal shift delta Tm [18]	thermal shift delta Tm [19]	thermal shift delta Tm [20]
O=C1Nc2ccc(CN3C(=O)CSC3=O)cc2/C1=C/c1cc(CN2CCOCC2)c[nH]1	0.8 °C	0.38 °C	0.05 °C	0.05 °C	0.83 °C	0.36 °C	-0.68 °C	2.55 °C	9.24 °C	-0.08 °C	2.91 °C	0.28 °C	0.58 °C	4.37 °C	0.63 °C	0.68 °C	2 °C	3.48 °C	3.05 °C	0.46 °C
CCc1cccc(CC)c1NC(=O)N1Cc2[nH]nc(NC(=O)c3ccc(N4CCN(C)CC4)cc3)c2C1	0.59 °C	0.73 °C	0.44 °C	0.43 °C	-0.29 °C	0.21 °C	0.66 °C	0.96 °C	4.48 °C	0.32 °C	2.47 °C	0.46 °C	0.29 °C	4.75 °C	0.09 °C	0.27 °C	2.53 °C	4.67 °C	0.61 °C	0.62 °C
O=C1NC(=O)[C@@H](c2cn3c4c(cccc24)CCC3)[C@@H]1c1c[nH]c2ccccc12 [Tivantinib (ARQ 197)]	1.7 °C	0.74 °C	0.02 °C	0.24 °C	0.37 °C	0.39 °C	0.91 °C	0.76 °C	0.16 °C	0.24 °C	0.51 °C	0.03 °C	0.44 °C	-0.01 °C	0.43 °C	0.17 °C	0.07 °C	0.51 °C	0.13 °C	0.36 °C
COc1cc2ncnc(Nc3cccc(Cl)c3)c2cc1OC [AG-1478 (Tyrphostin AG-1478)]	1.76 °C	1.26 °C	1.02 °C	0.95 °C	0.94 °C	0.55 °C	1.34 °C	1.69 °C	6.87 °C	1.37 °C	4.64 °C	0.2 °C	0.25 °C	2.86 °C	0.56 °C	0.38 °C	2.25 °C	6.57 °C	2.27 °C	0.04 °C
Nc1ccc(C(=O)Nc2cccc(-c3nc(N4CCOCC4)c4oc5ncccc5c4n3)c2)cn1	1.26 °C	1.1 °C	1.16 °C	-0.04 °C	-0.15 °C	0.23 °C	0.77 °C	1.1 °C	0.34 °C	0.35 °C	0.01 °C	0.01 °C	1.54 °C	0.36 °C	0.09 °C	0.25 °C	0.09 °C	0.9 °C	0.66 °C	0.52 °C
Cc1ccc(NC(=O)c2cccc(C(C)(C)C#N)c2)cc1Nc1ccc2ncn(C)c(=O)c2c1	2.69 °C	0.66 °C	1.2 °C	3.69 °C	0.79 °C	0.4 °C	1.74 °C	0.95 °C	1.71 °C	1.2 °C	1.15 °C	1.43 °C	0.45 °C	0.66 °C	0.38 °C	0.1 °C	0.54 °C	0.51 °C	0.88 °C	0.24 °C
COc1ccc(-c2cc3c(C)nc(N)nc3n([C@H]3CC[C@H](OCCO)CC3)c2=O)cn1	2.79 °C	0.98 °C	0.9 °C	0.37 °C	0.23 °C	0.14 °C	1.27 °C	1.09 °C	1.12 °C	0.63 °C	0.52 °C	0.05 °C	0.5 °C	0.41 °C	0.17 °C	0.14 °C	0.45 °C	0.77 °C	1.08 °C	0.32 °C
CC[C@@H](N)CNc1ccnc(-c2cc(-c3cnn(C)c3)ccc2O)n1	0.71 °C	0.32 °C	-0.42 °C	0.05 °C	1.83 °C	0.65 °C	-0.8 °C	2.73 °C	4.11 °C	0.54 °C	2.91 °C	-0.17 °C	0.27 °C	0.67 °C	0.75 °C	0.74 °C	1.49 °C	6.46 °C	1.41 °C	2.6 °C
CCS(=O)(=O)Nc1ccc2c(c1)/C(=C(/Nc1ccc(CN3CCCCC3)cc1)c1ccccc1)C(=O)N2 [Hesperadin]	1.29 °C	4.08 °C	0.7 °C	1.11 °C	6.7 °C	9.09 °C	1.1 °C	5.73 °C	13 °C	0.3 °C	14.4 °C	0.53 °C	0.02 °C	8.56 °C	2.77 °C	2.45 °C	11.8 °C	13.2 °C	4.11 °C	0.76 °C
CO[C@@H](C(=O)N1Cc2[nH]nc(NC(=O)c3ccc(N4CCN(C)CC4)cc3)c2C1)c1ccccc1	0.28 °C	1.12 °C	0.4 °C	0.57 °C	-0.26 °C	1.38 °C	0.65 °C	0.25 °C	9.66 °C	0.37 °C	6.97 °C	0.95 °C	0.25 °C	4.21 °C	0.41 °C	-0.04 °C	3.61 °C	4.16 °C	2.5 °C	1.51 °C
O=c1cc(N2CCOCC2)oc2c(-c3ccccc3)cccc12	0.48 °C	1.07 °C	1.31 °C	0.43 °C	-0.28 °C	0.36 °C	1.28 °C	0.91 °C	0.08 °C	0.84 °C	0.29 °C	0 °C	0.47 °C	0.68 °C	-0.02 °C	0.21 °C	0.41 °C	0.16 °C	0.52 °C	0.8 °C
CC(C)(O)CNc1ncc(-c2ccnc(Nc3ccnc(Cl)c3)n2)c(CC2CC2)n1	0.99 °C	1.94 °C	0.32 °C	-0.09 °C	0.66 °C	0.37 °C	0.23 °C	0.89 °C	1.97 °C	-0.17 °C	2.85 °C	0.6 °C	0.19 °C	-0.18 °C	0.11 °C	0.3 °C	0.65 °C	3.2 °C	1.45 °C	0.65 °C
O=S(=O)(NCCNC/C=C/c1ccc(Br)cc1)c1cccc2cnccc12	1.34 °C	0.45 °C	0.98 °C	0.58 °C	-0.25 °C	0.05 °C	1.39 °C	0.72 °C	0.95 °C	0.98 °C	0.56 °C	0.32 °C	0.25 °C	0.22 °C	0.02 °C	0.46 °C	0.01 °C	0.54 °C	0.79 °C	0.63 °C
